# Test results reported in the supplement of paper PMC8728848.
# This is one part of a sample in which the strongest signals are shown more often than they occur.
# How the values were obtained:
# Assay in all cases: glycan array binding signal (z-score within array); higher = stronger binding
# Conditions in all cases: glycan notation: IUPAC condensed, linker removed
# [1] = molecular target: Fuc(a1-2)[Gal(a1-3)]Gal(b1-4)Glc
# Procedure, shortened: (§1)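 The Consortium for Functional Glycomics database supplied 3228 glycan arrays, of which those lacking an available protein sequence were dropped. The binding signal, a within-array Z-score, was averaged across arrays of the same protein sequence and across linkers. Negative scores can be read as non-binding.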
# [2] = molecular target: Fuc(a1-2)[Gal(a1-3)]Gal(b1-4)GlcNAc
# Procedure, shortened: as §1
# [3] = molecular target: Fuc(a1-2)[Gal(a1-3)]Gal(b1-4)GlcNAc(b1-2)Man(a1-3)[Fuc(a1-2)[Gal(a1-3)]Gal(b1-4)GlcNAc(b1-2)Man(a1-6)]Man(b1-4)GlcNAc(b1-4)GlcNAc
# Procedure, shortened: as §1
# [4] = molecular target: Fuc(a1-2)[GalNAc(a1-3)]Gal(b1-3)GlcNAc(b1-2)Man(a1-3)[Fuc(a1-2)[GalNAc(a1-3)]Gal(b1-3)GlcNAc(b1-2)Man(a1-6)]Man(b1-4)GlcNAc(b1-4)GlcNAc
# Procedure, shortened: as §1
# [5] = molecular target: Fuc(a1-2)[GalNAc(b1-3)]Gal
# Procedure, shortened: as §1
# [6] = molecular target: Fuc(a1-3)[Gal(b1-4)]GlcNAc
# Procedure, shortened: as §1
# [7] = molecular target: Fuc(a1-3)[Gal3S(b1-4)]GlcNAc6S
# Procedure, shortened: as §1
# Gal(a1-3)Gal(b1-3)GlcNAc = molecular target: Gal(a1-3)Gal(b1-3)GlcNAc
# Procedure, shortened: as §1
# Gal(a1-4)Gal(b1-4)Glc = molecular target: Gal(a1-4)Gal(b1-4)Glc
# Procedure, shortened: as §1
# Gal(a1-6)Glc = molecular target: Gal(a1-6)Glc
# Procedure, shortened: as §1
# [8] = molecular target: Gal(b1-3)Gal(b1-4)GlcNAc(b1-2)Man(a1-3)[Gal(b1-3)Gal(b1-4)GlcNAc(b1-2)Man(a1-6)]Man(b1-4)GlcNAc(b1-4)GlcNAc
# Procedure, shortened: as §1
# [9] = molecular target: Gal(b1-3)GalNAc(b1-4)Gal(b1-4)Glc
# Procedure, shortened: as §1
# [10] = molecular target: Gal(b1-3)GalNAc(b1-4)[Neu5Ac(a2-3)]Gal(b1-4)Glc
# Procedure, shortened: as §1
# [11] = molecular target: Gal(b1-3)GlcNAc(b1-2)Man(a1-3)[Gal(b1-3)GlcNAc(b1-2)Man(a1-6)]Man(b1-4)GlcNAc(b1-4)GlcNAc
# Procedure, shortened: as §1
# [12] = molecular target: Gal(b1-3)GlcNAc(b1-3)Gal(b1-3)GlcNAc
# Procedure, shortened: as §1
# [13] = molecular target: Gal(b1-3)GlcNAc(b1-3)Gal(b1-4)[Fuc(a1-3)]GlcNAc(b1-6)[Gal(b1-3)GlcNAc(b1-3)]Gal(b1-4)Glc
# Procedure, shortened: as §1
# Gal(b1-4)Glc = molecular target: Gal(b1-4)Glc
# Procedure, shortened: as §1
# [14] = molecular target: Gal(b1-4)GlcNAc(b1-2)[Gal(b1-4)GlcNAc(b1-4)]Man(a1-3)[Gal(b1-4)GlcNAc(b1-2)Man(a1-6)]Man(b1-4)GlcNAc(b1-4)GlcNAc
# Procedure, shortened: as §1
# [15] = molecular target: Gal(b1-4)GlcNAc(b1-3)[Gal(b1-4)GlcNAc(b1-6)]GalNAc
# Procedure, shortened: as §1
# [16] = molecular target: Gal(b1-4)GlcNAc(b1-6)[Gal(b1-3)]GalNAc
# Procedure, shortened: as §1
# [17] = molecular target: Gal3S(b1-4)[Fuc(a1-3)]Glc
# Procedure, shortened: as §1
# [18] = molecular target: GalNAc(a1-3)GalNAc(a1-3)Gal(a1-4)Gal(b1-4)GlcNAc
# Procedure, shortened: as §1
# [19] = molecular target: GalNAc(b1-3)Gal(a1-6)Gal(b1-4)Glc
# Procedure, shortened: as §1
# Glc(b1-6)Glc = molecular target: Glc(b1-6)Glc
# Procedure, shortened: as §1
# [20] = molecular target: GlcNAc(a1-4)Gal(b1-4)GalNAc
# Procedure, shortened: as §1
# [21] = molecular target: GlcNAc(a1-4)Gal(b1-4)GlcNAc(b1-3)Gal(b1-4)[Fuc(a1-3)]GlcNAc(b1-3)Gal(b1-4)[Fuc(a1-3)]GlcNAc
# Procedure, shortened: as §1
# Man(a1-6)Man = molecular target: Man(a1-6)Man
# Procedure, shortened: as §1
# Man(b1-4)GlcNAc = molecular target: Man(b1-4)GlcNAc
# Procedure, shortened: as §1
# [22] = molecular target: Neu5Ac(a2-3)Gal(b1-3)GlcNAc(b1-3)GalNAc
# Procedure, shortened: as §1
# [23] = molecular target: Neu5Ac(a2-3)Gal(b1-4)[Fuc(a1-3)]GlcNAc(b1-3)Gal(b1-4)[Fuc(a1-3)]GlcNAc(b1-3)Gal(b1-4)[Fuc(a1-3)]GlcNAc
# Procedure, shortened: as §1
binder,measurement,setting,value
"SspB (Streptococcus gordonii), P16952 (protein) MKNKKEVYGFRKSKVAKTLCGAVLGTALIAFADKAVFADEVTETTSTSTVEVATTGNPATNLPEAQGEMSQVAKESQAKAGSKESALPVEVSSADLDKAVADAKSAGVKVVQDETKDKGTATTATDNAQKQDEIKSDYAKQAEEIKTTTEAYKKEVAAHQAETDKINAENKAADDKYQKDLKSHQEEVEKINTANATAKAEYEAKLAQYQKDLATVKKANEDSQQDYQNKLSAYQTELARVQKANAEAKEAYEKAVKENTAKNEALKVENEAIKQRNETAKATYEAAMKQYEADLAAIKKANEDNDADYQAKLAAYQTELARVQKANAEAKEAYDKAVKENTAKNTAIQAENEAIKQRNETAKATYDAAVKKYEADLAAVKQANATNEADYQAKLAAYQTELARVQKANADAKATYEKAVEDNKAKNAAIKAENEEIKQRNAVAKTDYEAKLAKYEADLAKYKKEFAAYTAALAEAESKKKQDGYLSEPRSQSLNFKSEPNAIRTIDSSVHQYGQQELDALVKSWGISPTNPDRKKSRAYSYFNAINSNNTYAKLVLEKDKPVDVTYTGLKNSSFNGKKISKVVYTYTLKETGFNDGTKMTMFASSDPTVTAWYNDYFTSTNINVKVKFYDEEGQLMNLTGGLVNFSSLNRGNGSGAIDKDAIESVRNFNGRYIPISGSSIKIHENNSAYADSSNAEKSLGARWNTSEWDTTSSPNNWYGAIVGEITQSEISFNMASSKSGNIWFAFNSNINAIGVPTKPVAPTAPTQPMYETEKPLEPAPVAPSYENEPTPPVKTPDQPEPSKPEEPTYETEKPLEPAPVAPSYENEPTPPVKTPDQPEPSKPEEPNYETEKPLEPAPVAPSYENEPTPPVKIPDQPEPSKPEEPTYDPLPTPPLAPTPKQLPTPPVVPTVHFHYSSLLAQPQINKEIKNEDGVDIDRTLVAKQSIVKFELKTEALTAGRPKTTSFVLVDPLPTGYKFDLDATKAASTGFDTTYDEASHTVTFKATDETLATYNADLTKPVETLHPTVVGRVLNDGATYTNNFTLTVNDAYGIKSNVVRVTTPGKPNDPDNPNNNYIKPTKVNKNKEGLNIDGKEVLAGSTNYYELTWDLDQYKGDKSSKEAIQNGFYYVDDYPEEALDVRPDLVKVADEKGNQVSGVSVQQYDSLEAAPKKVQDLLKKANITVKGAFQLFSADNPEEFYKQYVATGTSLVITDPMTVKSEFGKTGGKYENKAYQIDFGNGYATEVVVNNVPKITPKKDVTVSLDPTSENLDGQTVQLYQTFNYRLIGGLIPQNHSEELEDYSFVDDYDQAGDQYTGNYKTFSSLNLTMKDGSVIKAGTDLTSQTTAETDATNGIVTVRFKEDFLQKISLDSPFQAETYLQMRRIAIGTFENTYVNTVNKVAYASNTVRTTTPIPRTPDKPTPIPTPKPKDPDKPETPKEPKVPSPKVEDPSAPIPVSVGKELTTLPKTGTNDATYMPYLGLAALVGFLGLGLAKRKED",glycan array binding signal (z-score),[1],0.486
same,glycan array binding signal (z-score),[2],0.017
same,glycan array binding signal (z-score),[3],2.31
same,glycan array binding signal (z-score),[4],-0.556
same,glycan array binding signal (z-score),[5],0.761
same,glycan array binding signal (z-score),[6],-0.041
same,glycan array binding signal (z-score),[7],0.242
same,glycan array binding signal (z-score),Gal(a1-3)Gal(b1-3)GlcNAc,-0.597
same,glycan array binding signal (z-score),Gal(a1-4)Gal(b1-4)Glc,-1.22
same,glycan array binding signal (z-score),Gal(a1-6)Glc,0.072
same,glycan array binding signal (z-score),[8],-0.672
same,glycan array binding signal (z-score),[9],1.1
same,glycan array binding signal (z-score),[10],-1.62
same,glycan array binding signal (z-score),[11],0.616
same,glycan array binding signal (z-score),[12],-0.283
same,glycan array binding signal (z-score),[13],1.07
same,glycan array binding signal (z-score),Gal(b1-4)Glc,-0.34
same,glycan array binding signal (z-score),[14],1.08
same,glycan array binding signal (z-score),[15],5.73
same,glycan array binding signal (z-score),[16],-1.35
same,glycan array binding signal (z-score),[17],0.344
same,glycan array binding signal (z-score),[18],0.985
same,glycan array binding signal (z-score),[19],-0.859
same,glycan array binding signal (z-score),Glc(b1-6)Glc,-1.1
same,glycan array binding signal (z-score),[20],-0.557
same,glycan array binding signal (z-score),[21],3.03
same,glycan array binding signal (z-score),Man(a1-6)Man,2.65
same,glycan array binding signal (z-score),Man(b1-4)GlcNAc,-0.696
same,glycan array binding signal (z-score),[22],0.045
same,glycan array binding signal (z-score),[23],0.022
